MITF inh: human MITF inhibition, primary screen. O75030. AlphaScreen MITF homodimerization, bead proximity signal. inhibition, % at 2.6 µM. actives 0.91% (n = 650,000); in the data active means inhibition above about 50%;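 further: 0% = vehicle wells with protein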
GPR151 activ: activators of human GPR151; actives 1% (n = 650,000); PathHunter beta-arrestin GPR151 cells, luminescence; activation, % at 11.2 µM; Q8TDV0; in the data active means activation above about 4.9%;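 further: 0% = median of compound wells and 100% = cells with positive control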
FBW7 act: human FBW7 E3 ligase activation, primary screen | Q969H0 | AlphaScreen FBW7–phospho-cyclin E peptide binding, activator screen | normalized activity (activation), % at 26.1 µM | actives 0.13% (n = 650,000); in the data active means normalized activity above about 1.9%;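 further: purified mutant Fbw7 with reduced substrate affinity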
TEAD-YAP block: TEAD-YAP interaction inhibition; actives 1.4% (n = 640,000); HEK-TIYL cells, TEAD-Gal4/YAP UAS-luciferase luminescence; inhibition, % at 9.12 µM; in the data active means inhibition above about 32%;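 further: 0% = median of test compound wells and 100% = reference inhibitor wells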
An asterisk follows results filed as active. A selection: hits, their analogues and other compounds. The true share with any hit is near 3.5%.

For Cc1ccc(/C=C2/SC(=S)N(C(CCC(=O)O)C(=O)O)C2=O)o1 (stereo unspecified) the results were MITF inh 55*, GPR151 activ 1, FBW7 act -2 and TEAD-YAP block -8.
For Cn1cc(-c2ccc3cnc(Nc4ccc(-n5cnc(N6CCOCC6)n5)cc4)nc3c2-c2ccccc2)cn1 the results were MITF inh 13, GPR151 activ 0, FBW7 act 0 and TEAD-YAP block 98*.
Screening CC[n+]1c(/C=C2\Sc3cc(C)ccc3N2CCO)ccc2ccccc21 returned MITF inh 25, GPR151 activ 1, FBW7 act 0 and TEAD-YAP block 64*.
For CSc1cccc(NC(=O)N[C@H]2C[C@H]3C(=O)N[C@@H](CO)C(=O)N3C2)c1 the results were MITF inh 14, GPR151 activ -1, FBW7 act 1 and TEAD-YAP block -2.
For Oc1c(C(c2ccc(F)cc2)N2CCCC2)ccc2cccnc12 (stereo unspecified) the results were MITF inh 11, GPR151 activ -1, FBW7 act -2 and TEAD-YAP block 80*.
`CC(CCC(=O)O)[C@H]1CCC2C3CC[C@@H]4CCCC[C@]4(C)C3CC[C@@]21C` (stereo partly specified) gave MITF inh -3, GPR151 activ 0, FBW7 act 0 and TEAD-YAP block -14.
Screening Fc1ccccc1-c1cnn2c(NCCc3cccnc3)ccnc12 returned MITF inh -5, GPR151 activ -2, FBW7 act 0 and TEAD-YAP block 91*.
For Cc1cc2c(N3CCN(Cc4ccc5c(c4)OCO5)CC3)ncnc2s1 the results were MITF inh 17, GPR151 activ 1, FBW7 act 0 and TEAD-YAP block 45*.
Cc1csc(NC(=O)c2cc3c(s2)CCC(C)C3)n1 (stereo unspecified) was read as MITF inh -3, GPR151 activ -6, FBW7 act 0 and TEAD-YAP block 74*.
`CCOC(=O)c1[nH]c(C)c(C(=O)c2ccc(Cl)cc2)c1C` gave MITF inh 13, GPR151 activ 2, FBW7 act 0 and TEAD-YAP block 40*.
`C/C(=N\NC(=O)c1cc(-c2ccncc2)nc2ccccc12)c1ccc(C#N)cc1` gave MITF inh 8, GPR151 activ 0, FBW7 act 0 and TEAD-YAP block 42*.
For O=C(NCCC1=CCCCC1)c1ccc(Sc2ccc(F)cc2)c([N+](=O)[O-])c1 the results were MITF inh 9, GPR151 activ -1, FBW7 act 0 and TEAD-YAP block 6.
Screening OC1(c2ccc(OC(F)F)cc2)CSC(=Nc2cccnc2)N1C1CC1 (stereo unspecified) returned MITF inh 20, GPR151 activ 0, FBW7 act 0 and TEAD-YAP block 42*.
OCCNCCCCCOc1ccccc1F was read as MITF inh -3, GPR151 activ 0, FBW7 act 0 and TEAD-YAP block 1.
`CCN(CC)C(=O)C1c2ccccc2C(=O)N(C2CCCCC2)C1c1ccc(OC)cc1` (stereo unspecified) gave MITF inh 2, GPR151 activ -1, FBW7 act 0 and TEAD-YAP block 3.
CCOc1cc([N+](=O)[O-])cc(/C=N/NC(=O)COc2c(C)ccc(C)c2C)c1O was read as MITF inh -3, GPR151 activ 2, FBW7 act 0 and TEAD-YAP block 0.
Screening Cc1ccc(NC(=O)C2CC2(c2cccc(C)c2)c2cccc(C)c2)cc1 (stereo unspecified) returned MITF inh 4, GPR151 activ 1, FBW7 act 0 and TEAD-YAP block -6.
For CCCOC(=O)CN1C(=O)c2ccc(C(=O)OCCC)cc2C1=O the results were MITF inh 8, GPR151 activ 0, FBW7 act 0 and TEAD-YAP block -5.
Cc1nc2ccccc2n1CC(O)COc1ccc(C(C)(C)C)cc1 (stereo unspecified) was read as MITF inh -4, GPR151 activ 1, FBW7 act 0 and TEAD-YAP block 47*.
Screening CC(=O)c1cccc(NC(=O)c2oc3ccc4c(c3c2C)C(=O)CC(C)(C)O4)c1 returned MITF inh 1, GPR151 activ 0, FBW7 act 0 and TEAD-YAP block 52*.
Screening CC(Oc1ccc(Br)cc1Cl)C(=O)Nc1ccncc1 (stereo unspecified) returned MITF inh -3, GPR151 activ 4, FBW7 act 0 and TEAD-YAP block 48*.
Screening Cn1c(=O)c(=O)n(C)c2cc(S(=O)(=O)N3CCCC3C(=O)NC3CCCCC3)ccc21 (stereo unspecified) returned MITF inh 5, GPR151 activ 0, FBW7 act 0 and TEAD-YAP block 9.
COc1cc2c(cc1OC)C(C(=O)N1CCCCC1)C1c3ccccc3CCN1C2=O (stereo unspecified) was read as MITF inh 24, GPR151 activ -1, FBW7 act 1.9* and TEAD-YAP block -6.
